The supplement of paper PMC11732987, “Enantioselective OTUD7B fragment discovery through chemoproteomics screening and high-throughput optimisation” (Communications Chemistry, 2025)

Tests used:
Test in all cases: log2 ratio of Biotin-Ahx-Ub-VS probe labelling (fragment/DMSO); higher = less target engagement (more negative = stronger competition), active = hit call of the paper (q ≤ 0.05, log2 ratio ≤ -1)
Settings in all cases: compound concentration: 200 uM; treatment time: 3 h
[1] = target: USP34 (UniProt Q70CQ2)
USP34, sequence (Q70CQ2 whole entry, the tested form may be a part): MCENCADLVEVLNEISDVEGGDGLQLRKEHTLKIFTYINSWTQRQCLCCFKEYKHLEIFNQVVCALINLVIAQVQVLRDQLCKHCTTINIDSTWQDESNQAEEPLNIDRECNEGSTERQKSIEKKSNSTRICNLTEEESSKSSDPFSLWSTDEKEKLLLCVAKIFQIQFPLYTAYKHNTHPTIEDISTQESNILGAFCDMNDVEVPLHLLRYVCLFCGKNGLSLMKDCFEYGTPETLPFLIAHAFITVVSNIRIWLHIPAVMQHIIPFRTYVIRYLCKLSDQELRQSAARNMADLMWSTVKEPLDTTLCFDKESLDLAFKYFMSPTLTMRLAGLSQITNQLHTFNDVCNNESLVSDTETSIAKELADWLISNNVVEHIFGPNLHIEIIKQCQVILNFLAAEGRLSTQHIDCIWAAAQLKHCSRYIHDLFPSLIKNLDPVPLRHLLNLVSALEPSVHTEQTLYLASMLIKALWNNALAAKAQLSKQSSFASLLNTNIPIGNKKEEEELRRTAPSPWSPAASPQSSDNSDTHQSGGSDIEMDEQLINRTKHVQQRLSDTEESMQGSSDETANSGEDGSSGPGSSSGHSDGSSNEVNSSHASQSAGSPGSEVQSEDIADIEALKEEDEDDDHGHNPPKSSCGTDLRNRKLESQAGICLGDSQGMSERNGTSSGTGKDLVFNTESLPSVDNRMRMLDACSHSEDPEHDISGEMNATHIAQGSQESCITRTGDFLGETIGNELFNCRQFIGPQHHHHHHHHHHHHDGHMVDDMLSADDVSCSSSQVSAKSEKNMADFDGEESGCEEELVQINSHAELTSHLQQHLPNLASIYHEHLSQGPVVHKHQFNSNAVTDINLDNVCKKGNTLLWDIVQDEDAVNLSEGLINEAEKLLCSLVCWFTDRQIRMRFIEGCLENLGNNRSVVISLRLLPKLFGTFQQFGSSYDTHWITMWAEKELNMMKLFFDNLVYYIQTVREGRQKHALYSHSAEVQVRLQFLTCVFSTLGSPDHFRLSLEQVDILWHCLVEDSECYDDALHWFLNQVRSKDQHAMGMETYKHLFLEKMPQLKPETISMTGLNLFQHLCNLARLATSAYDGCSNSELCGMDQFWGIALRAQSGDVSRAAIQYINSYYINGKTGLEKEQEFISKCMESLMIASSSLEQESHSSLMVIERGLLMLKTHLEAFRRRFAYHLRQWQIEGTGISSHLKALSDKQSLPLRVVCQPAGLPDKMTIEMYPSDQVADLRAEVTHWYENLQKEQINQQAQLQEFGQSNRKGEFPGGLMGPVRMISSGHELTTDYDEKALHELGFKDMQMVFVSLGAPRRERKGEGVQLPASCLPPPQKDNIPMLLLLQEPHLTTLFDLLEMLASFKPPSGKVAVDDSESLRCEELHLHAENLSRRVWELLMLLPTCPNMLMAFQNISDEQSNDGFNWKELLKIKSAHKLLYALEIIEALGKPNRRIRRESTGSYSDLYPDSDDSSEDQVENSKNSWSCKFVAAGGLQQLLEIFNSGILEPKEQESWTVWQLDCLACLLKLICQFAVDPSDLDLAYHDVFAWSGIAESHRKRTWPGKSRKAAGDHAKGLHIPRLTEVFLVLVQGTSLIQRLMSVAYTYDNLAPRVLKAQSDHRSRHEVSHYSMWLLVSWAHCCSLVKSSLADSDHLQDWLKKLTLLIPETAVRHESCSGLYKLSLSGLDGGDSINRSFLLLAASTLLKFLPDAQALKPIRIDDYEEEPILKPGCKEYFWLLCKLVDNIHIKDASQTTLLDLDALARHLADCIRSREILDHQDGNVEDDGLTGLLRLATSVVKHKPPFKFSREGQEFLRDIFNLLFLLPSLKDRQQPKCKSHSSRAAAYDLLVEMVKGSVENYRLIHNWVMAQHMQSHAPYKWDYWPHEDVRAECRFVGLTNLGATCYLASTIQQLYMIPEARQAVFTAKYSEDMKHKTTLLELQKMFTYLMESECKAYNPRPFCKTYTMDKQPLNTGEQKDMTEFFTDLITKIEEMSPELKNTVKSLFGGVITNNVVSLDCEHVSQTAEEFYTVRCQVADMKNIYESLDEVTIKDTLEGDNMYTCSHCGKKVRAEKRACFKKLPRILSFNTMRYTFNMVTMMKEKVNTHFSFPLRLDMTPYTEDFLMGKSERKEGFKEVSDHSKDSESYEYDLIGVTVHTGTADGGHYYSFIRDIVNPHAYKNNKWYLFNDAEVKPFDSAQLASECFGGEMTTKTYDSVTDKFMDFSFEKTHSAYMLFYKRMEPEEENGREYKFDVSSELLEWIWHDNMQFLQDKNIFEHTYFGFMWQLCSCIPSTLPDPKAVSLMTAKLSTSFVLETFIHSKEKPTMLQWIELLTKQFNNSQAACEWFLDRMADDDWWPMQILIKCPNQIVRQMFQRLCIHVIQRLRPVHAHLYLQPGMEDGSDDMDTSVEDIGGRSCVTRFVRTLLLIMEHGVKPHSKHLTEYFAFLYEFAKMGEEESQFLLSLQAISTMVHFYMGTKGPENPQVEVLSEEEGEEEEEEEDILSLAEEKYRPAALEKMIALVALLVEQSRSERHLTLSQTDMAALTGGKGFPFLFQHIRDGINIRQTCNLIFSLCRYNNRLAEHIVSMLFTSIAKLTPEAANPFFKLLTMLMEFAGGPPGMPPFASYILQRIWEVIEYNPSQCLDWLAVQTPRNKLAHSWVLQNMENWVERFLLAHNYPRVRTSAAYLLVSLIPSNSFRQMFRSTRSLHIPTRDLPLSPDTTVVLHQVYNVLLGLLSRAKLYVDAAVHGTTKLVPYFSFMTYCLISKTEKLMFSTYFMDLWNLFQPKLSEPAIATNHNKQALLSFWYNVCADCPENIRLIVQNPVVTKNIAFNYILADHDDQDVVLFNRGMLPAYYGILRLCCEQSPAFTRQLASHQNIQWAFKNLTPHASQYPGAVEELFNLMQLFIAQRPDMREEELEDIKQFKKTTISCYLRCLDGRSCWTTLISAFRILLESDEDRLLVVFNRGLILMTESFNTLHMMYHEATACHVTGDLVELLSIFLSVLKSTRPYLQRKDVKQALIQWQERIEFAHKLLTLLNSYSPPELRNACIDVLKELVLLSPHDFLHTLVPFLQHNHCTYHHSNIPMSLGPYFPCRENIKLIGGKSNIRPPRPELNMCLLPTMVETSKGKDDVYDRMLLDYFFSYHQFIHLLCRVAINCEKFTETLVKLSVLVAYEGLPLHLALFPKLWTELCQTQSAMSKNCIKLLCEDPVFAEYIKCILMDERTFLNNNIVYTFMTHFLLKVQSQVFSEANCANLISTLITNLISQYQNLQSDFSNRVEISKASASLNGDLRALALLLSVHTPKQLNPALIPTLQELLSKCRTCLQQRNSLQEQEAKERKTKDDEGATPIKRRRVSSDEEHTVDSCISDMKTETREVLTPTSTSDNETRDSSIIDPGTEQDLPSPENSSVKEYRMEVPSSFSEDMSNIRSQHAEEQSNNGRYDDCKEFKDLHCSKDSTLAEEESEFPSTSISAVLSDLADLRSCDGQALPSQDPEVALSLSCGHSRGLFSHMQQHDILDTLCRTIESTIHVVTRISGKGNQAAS
Summary of the method: (§1)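 Fragment (200 µM) or vehicle was incubated for 3 h with triplicate HEK293T lysate samples of 495 µg, which were then treated with Biotin-Ahx-Ub-VS at 0.5 µM final for 1 h. Labelled DUBs were enriched on NeutrAvidin, digested with LysC and trypsin, and analysed by diaPASEF LC-MS/MS. Values are average log2 fragment/vehicle ratios from an unpaired t-test on global-median-normalised Spectronaut label-free quantities, using proteins with ≥2 unique peptides.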

[2] = target: T1, USP36 (UniProt Q9P275)
T1 sequence (whole entry): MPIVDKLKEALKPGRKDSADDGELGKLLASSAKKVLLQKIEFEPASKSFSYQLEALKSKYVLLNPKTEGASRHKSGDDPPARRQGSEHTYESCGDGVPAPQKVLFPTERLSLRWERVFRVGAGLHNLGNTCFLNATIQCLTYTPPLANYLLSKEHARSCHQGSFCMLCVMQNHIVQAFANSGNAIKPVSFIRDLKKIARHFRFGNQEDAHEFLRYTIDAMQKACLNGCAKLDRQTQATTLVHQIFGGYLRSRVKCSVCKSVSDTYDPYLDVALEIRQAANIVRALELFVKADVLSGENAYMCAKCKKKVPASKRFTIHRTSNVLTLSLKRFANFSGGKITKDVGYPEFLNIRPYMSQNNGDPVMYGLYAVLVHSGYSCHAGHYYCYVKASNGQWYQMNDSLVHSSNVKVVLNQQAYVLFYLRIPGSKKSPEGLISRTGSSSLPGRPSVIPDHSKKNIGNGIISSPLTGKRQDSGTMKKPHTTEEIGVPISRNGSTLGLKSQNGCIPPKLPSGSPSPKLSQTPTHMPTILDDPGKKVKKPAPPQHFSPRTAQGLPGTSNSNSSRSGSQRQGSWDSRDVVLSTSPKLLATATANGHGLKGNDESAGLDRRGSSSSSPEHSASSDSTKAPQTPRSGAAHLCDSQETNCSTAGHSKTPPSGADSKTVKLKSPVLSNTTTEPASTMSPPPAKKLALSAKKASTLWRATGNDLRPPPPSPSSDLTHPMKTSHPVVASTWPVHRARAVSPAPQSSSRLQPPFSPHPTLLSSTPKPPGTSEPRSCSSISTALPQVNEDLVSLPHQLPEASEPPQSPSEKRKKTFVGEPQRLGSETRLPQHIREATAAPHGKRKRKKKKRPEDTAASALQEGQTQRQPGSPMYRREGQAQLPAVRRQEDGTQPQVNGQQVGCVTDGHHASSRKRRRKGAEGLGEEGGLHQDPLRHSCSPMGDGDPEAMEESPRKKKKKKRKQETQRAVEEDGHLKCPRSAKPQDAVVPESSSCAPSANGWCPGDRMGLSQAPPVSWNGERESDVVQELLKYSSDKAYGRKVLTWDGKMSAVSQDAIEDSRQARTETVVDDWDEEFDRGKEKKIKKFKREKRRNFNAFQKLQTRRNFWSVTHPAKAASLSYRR
Summary of the method: as §1

[3] = target: T2, USP38 (UniProt Q8NB14)
T2 sequence (whole entry): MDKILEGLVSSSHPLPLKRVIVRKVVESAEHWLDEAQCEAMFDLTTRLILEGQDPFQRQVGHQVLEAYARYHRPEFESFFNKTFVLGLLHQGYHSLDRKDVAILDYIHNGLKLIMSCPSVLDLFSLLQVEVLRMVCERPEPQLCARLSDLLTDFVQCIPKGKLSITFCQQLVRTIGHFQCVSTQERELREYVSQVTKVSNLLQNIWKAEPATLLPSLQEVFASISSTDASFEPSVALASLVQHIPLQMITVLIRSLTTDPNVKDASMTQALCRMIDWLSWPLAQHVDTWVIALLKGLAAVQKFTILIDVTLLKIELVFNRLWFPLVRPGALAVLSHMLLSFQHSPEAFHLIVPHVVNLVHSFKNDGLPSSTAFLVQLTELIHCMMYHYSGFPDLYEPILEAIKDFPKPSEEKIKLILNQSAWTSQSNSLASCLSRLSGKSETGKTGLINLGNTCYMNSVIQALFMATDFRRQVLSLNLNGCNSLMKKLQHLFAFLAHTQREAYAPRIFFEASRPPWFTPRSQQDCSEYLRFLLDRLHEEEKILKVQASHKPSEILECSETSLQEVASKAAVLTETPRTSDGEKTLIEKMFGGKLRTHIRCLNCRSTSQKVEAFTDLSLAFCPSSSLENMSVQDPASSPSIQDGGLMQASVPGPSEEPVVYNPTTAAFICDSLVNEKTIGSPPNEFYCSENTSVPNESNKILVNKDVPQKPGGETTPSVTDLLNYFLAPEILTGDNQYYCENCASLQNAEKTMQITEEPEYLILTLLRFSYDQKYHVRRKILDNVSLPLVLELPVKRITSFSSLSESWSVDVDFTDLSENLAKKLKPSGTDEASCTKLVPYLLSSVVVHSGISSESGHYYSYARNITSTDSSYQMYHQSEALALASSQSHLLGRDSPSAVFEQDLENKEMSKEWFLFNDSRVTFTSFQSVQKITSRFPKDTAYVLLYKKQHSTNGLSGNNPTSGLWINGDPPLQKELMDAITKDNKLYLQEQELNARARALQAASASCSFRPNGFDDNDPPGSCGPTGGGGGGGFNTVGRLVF
Summary of the method: as §1

[4] = target: T3, USP39 (UniProt Q53GS9)
T3 sequence (whole entry): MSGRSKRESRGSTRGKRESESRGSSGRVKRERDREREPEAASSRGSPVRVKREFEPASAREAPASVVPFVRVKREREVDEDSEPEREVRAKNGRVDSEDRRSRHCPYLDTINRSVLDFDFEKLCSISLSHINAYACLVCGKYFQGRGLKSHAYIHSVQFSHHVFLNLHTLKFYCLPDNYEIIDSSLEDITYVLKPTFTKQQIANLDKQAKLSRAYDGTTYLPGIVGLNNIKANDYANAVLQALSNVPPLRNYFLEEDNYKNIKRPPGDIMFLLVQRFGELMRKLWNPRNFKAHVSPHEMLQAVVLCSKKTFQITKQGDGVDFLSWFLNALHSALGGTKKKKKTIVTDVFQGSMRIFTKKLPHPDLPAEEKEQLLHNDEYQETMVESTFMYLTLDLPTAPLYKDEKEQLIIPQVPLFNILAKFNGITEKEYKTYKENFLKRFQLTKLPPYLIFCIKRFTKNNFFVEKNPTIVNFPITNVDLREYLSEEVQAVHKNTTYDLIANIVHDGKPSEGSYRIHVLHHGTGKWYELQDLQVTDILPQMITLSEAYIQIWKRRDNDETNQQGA
Summary of the method: as §1

[5] = target: T4, USP4 (UniProt Q13107)
T4 sequence (whole entry): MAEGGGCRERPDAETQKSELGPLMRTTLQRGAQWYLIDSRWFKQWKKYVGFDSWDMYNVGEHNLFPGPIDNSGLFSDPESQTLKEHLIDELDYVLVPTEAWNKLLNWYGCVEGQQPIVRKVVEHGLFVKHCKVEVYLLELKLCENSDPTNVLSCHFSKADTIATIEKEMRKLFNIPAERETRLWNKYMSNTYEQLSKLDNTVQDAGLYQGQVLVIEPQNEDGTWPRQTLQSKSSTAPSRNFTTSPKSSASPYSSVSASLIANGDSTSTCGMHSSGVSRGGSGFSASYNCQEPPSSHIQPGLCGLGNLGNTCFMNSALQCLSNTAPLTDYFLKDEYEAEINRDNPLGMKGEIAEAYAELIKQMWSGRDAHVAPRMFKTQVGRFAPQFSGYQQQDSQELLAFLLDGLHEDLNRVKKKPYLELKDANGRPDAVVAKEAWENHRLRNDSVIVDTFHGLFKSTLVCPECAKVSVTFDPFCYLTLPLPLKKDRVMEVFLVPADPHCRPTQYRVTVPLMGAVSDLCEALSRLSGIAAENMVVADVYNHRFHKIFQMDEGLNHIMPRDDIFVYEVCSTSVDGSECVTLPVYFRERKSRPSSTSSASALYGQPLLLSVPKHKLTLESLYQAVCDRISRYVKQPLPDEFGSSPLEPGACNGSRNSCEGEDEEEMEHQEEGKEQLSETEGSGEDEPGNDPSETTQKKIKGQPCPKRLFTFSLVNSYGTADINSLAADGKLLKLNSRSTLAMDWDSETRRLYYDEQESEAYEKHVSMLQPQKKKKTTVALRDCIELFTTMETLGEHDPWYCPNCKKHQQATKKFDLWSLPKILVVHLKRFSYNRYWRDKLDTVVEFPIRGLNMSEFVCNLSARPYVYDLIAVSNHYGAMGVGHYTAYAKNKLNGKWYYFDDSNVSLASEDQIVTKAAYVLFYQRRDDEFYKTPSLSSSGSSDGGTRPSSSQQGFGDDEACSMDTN
Summary of the method: as §1

Measured: log2 ratio of Biotin-Ahx-Ub-VS probe labelling

O=C(CCl)N1CCN2C(=O)CCC2C1 (stereo not given)
inactive: [1] -0.0311 | [2] 0.272 | [3] 0.0868 | [4] -0.106 | [5] -0.0639
